Here are results for three compounds from PubChem BioAssay AID651780 (The Scripps Research Institute Molecular Screening Center, 2012).

Screen size: about 2,400 compounds; about 1,800 (75%) were called active. Rule as the data show it: active = inhibition above about 22%; inactive = the rest. So high a share suggests a set chosen from earlier hits. The list is a sample of the results.

A short description of this test: nonselective antagonists in TAAR1 counter-screen cells, counter-screen for hTAAR1 antagonist project, cell-based, fluorescence, calcium (AID 651780).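 Also: CHO-Ga16 host cells stimulated with ATP at an EC80 level; 0% = agonist EC80 plus vehicle and 100% = vehicle without agonist.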 Conditions: counterscreen cell line, antagonist mode, at 3 µM, active compounds read high.
Regarding `COC(=O)C1=C(c2ccccc2OCc2ccccc2)C[C@@H]2CC[C@H]1N2C(=O)NCc1ccc(OC)cc1`, the inhibition was 22.2% (active).
Take `COC(=O)C1=C(c2ccc(F)cc2OCc2ccccc2)C[C@@H]2CC[C@H]1N2C(=O)NCc1ccc(OC)c(OC)c1`: the inhibition was 24.8% (active).
For the compound `O=C1C2(Cl)C3(Cl)C4(Cl)C(Cl)(Cl)C5(Cl)C3(Cl)C1(Cl)C5(Cl)C24Cl` (stereo not drawn), the inhibition was 24.9% (active).

Usually inhibition stands for how much of the control response was suppressed.
